Assay outcomes deposited in PubChem BioAssay by National Center for Advancing Translational Sciences (NCATS).
Hits are enriched below; roughly 5.6% of the tested compounds scored in any of these assays.
CtBP-E1A inh = qHTS Assay for Inhibitors of the CtBP/E1A Interaction. CtBP / adenovirus E1A interaction (AlphaScreen). AlphaScreen GST-E1A/His-CtBP binding, 1536-well; hits give low values. activity change, % (no concentration beside the values). 340,000 compounds, 0.49% hits. AID 651724, 2012; in the data active = activity change below about -65%; inconclusive = mostly about -30% to -63%
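In 5 uL wells, 23 nL compound meets equimolar GST-E1A and His-CtBP (5X stock 125 nM each) for 2 h, 37 °C. Beads (5X, 50 ug/mL) then 1 h, 37 °C, dark.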
PKM2 activator = qHTS Assay for Activators of Human Muscle isoform 2 Pyruvate Kinase; Pyruvate kinase PKM (Homo sapiens), P14618; purified PKM2, Kinase-Glo ATP luminescence, activation; response scale: 0% is enzyme alone, no compound; Potency, µM (top dose mostly 57.5 µM), for inactives: at the top dose activation, hits mostly activators; 260,000 compounds, 0.34% hits; AID 1631, 2009; note: potency is the fitted concentration of half-maximal effect; nearly all actives have a fitted effect of over 55% in size
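ATP formation by purified human PK-M2, quantified via coupled luciferase luminescence after 1 h at room temperature with 0.1 mM ADP and 0.5 mM PEP final.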
Gal4-VP16 FLuc = VP16 counterscreen qHTS for inhibitors of ROR gamma transcriptional activity | Drosophila S2 Gal4-VP16 UAS-luciferase, luminescence, 20 h | Potency, µM (titrated, usually from 53.6 µM), for inactives: at the top dose activity, negative = inhibition, hits mostly inhibitors | 310,000 compounds, 3.5% hits | AID 2546, 2010;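 note: Gal4-VP16 expression switched on by copper sulfate through the metallothionein promoter; potency is the fitted concentration of half-maximal effect; nearly all actives have a fitted effect of over 50% in size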
RORg inh = qHTS for inhibitors of ROR gamma transcriptional activity. Drosophila S2 Gal4-RORgamma UAS-luciferase reporter, 20 h. Potency, µM (titrated, usually from 53.6 µM), without a hit: at the highest dose activity change, negative = inhibition, usual class: inhibitors. 310,000 compounds, 5.4% hits; note: potency is the fitted concentration of half-maximal effect; nearly all actives have a fitted effect of over 60% in size
Target sequence (P51450 whole entry, looked up, the tested form may be a part): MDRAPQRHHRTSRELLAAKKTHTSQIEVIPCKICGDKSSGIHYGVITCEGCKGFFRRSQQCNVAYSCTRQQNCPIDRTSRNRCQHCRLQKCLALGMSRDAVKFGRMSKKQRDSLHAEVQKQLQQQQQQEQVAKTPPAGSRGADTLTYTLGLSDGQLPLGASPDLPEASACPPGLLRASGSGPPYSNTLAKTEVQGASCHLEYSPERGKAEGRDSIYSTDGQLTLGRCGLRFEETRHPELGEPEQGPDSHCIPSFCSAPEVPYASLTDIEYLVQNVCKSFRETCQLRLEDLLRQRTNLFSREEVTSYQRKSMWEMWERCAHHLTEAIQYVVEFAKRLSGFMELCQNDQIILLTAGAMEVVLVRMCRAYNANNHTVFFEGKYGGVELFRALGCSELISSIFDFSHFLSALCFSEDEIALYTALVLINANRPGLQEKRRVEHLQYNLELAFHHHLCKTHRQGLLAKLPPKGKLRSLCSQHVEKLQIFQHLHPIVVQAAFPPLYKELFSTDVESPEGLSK
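Luminescence from a UAS-regulated Photinus luciferase reporter in stably transfected Drosophila Schneider cells is measured; decreased signal marks ROR gamma inhibition. Fusion expression is induced by 700 uM copper sulfate for 20 hr.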
Six1-Eya2 blk = qHTS Assay for Inhibitors of the Six1/Eya2 Interaction; 360,000 compounds, 0.56% hits; Homeobox protein SIX1 (Homo sapiens) + Protein phosphatase EYA2 (Homo sapiens), …; activity change, % (concentration not given with the values); AID 651725, 2012; AlphaScreen GST-Six1/His-Eya2 binding, biochemical; hits give low values; in the data active = activity change below about -65%; inconclusive = mostly about -30% to -63%
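AlphaScreen luminescence read after one hour at 37 °C in darkness. Pin-transferred compounds met GST-Six1 and His-Eya2 protein (5X stock 250 nM/500 nM) plus glutathione donor and Ni-chelate acceptor beads (5X, 50 ug/mL).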
Active calls of the source: *; u = inconclusive; x = not tested or not shown; [ ] = remark or other dose. Unless noted, calls come from the whole dose curve; as a rule, active = well fitted curve in the direction sought with a large enough effect; inconclusive = small, poorly fitted or top-dose-only effect, or another doubt; inactive = no such curve, though single readings can be large; an effect the other way counts as inactive or inconclusive. % is set by controls: 0 for no effect and ±100 for the full control effect.

SMILES	CtBP-E1A inh	PKM2 activator	Gal4-VP16 FLuc	RORg inh	Six1-Eya2 blk
Cn1cccc1/C=C1\SC(=S)N(NC(=O)c2ccc(F)cc2)C1=O	u	1.6%	15.8µM*	30.3%	u
C=CCn1c(-c2ccc(F)cc2)n[nH]c1=S	-4.2	-9.4%	u	7.94µM*	4.0
COCCN(C(=O)COC(=O)CCc1c[nH]c2ccccc12)c1c(N)n(Cc2ccccc2)c(=O)[nH]c1=O	-7.3	x	x	x	-0.4
COc1ccc(C(=O)CN2C(=O)c3ccccc3S2(=O)=O)cc1	9.9	1.2%	u	5.62µM*	-0.2
O=c1cc(CN2CCN(c3ccccc3)CC2)c2ccccc2o1	7.2	x	x	x	2.7
Cc1ccccc1OCc1nnc2c3cnn(C)c3ncn12	12.0	28.2µM*	-8.1%	18.5%	4.5
CC(C)c1ccc(-c2noc(C3CCCN(C(=O)c4ccc(F)cc4F)C3)n2)cc1 (stereo not drawn)	5.9	1.2%	8.91µM*	u	1.0
c1ccc(CCNc2ccccn2)nc1	0.0	x	x	x	11.4
O=C(C=Cc1cccnc1)c1ccccc1	0.2	x	x	x	1.6
O=C(CCl)N1c2ccccc2SCC1c1ccccc1 (stereo not drawn)	0.0	-1.2%	14.1µM*	11.2µM*	7.0
O=C1OC(c2ccccc2)(c2ccc3cc(O)ccc3c2)c2ccccc21 (stereo not drawn)	16.9	x	x	x	10.7
CCOC(=O)c1ncccc1NC(=O)CC(=O)Nc1cccnc1C(=O)OCC	x	x	x	x	-94.9*
O=C(COC(=O)c1c[nH]c2ccccc12)NC1CCCCC1	x	x	x	x	-0.3
CC(NC(=S)Nc1cccc(F)c1)C(c1cccs1)N1CCOCC1 (stereo not drawn)	-1.8	0.4%	u	8.91µM*	3.0
CNS(=O)(=O)c1cccc(C(=O)OCC(=O)c2c(N)n(Cc3ccccc3)c(=O)n(C)c2=O)c1	-3.5	x	x	x	-7.0
Cn1ncc2c(NNC(=O)c3ccc(Cl)c(Cl)c3)ncnc21	-3.0	0.1%	1.12µM*	0.316µM*	-0.7
Cc1n[nH]c(=S)n(NC(=O)/C=C/C(=O)Nn2c(=S)[nH]nc(C)c2=O)c1=O	u	u	-13.7%[10 µM]	-12.2%	-88.3*
CCC1CSC(Nc2ccc(C(=O)/C=C/c3ccc(Oc4ccccc4)cc3)cc2)=N1 (stereo not drawn)	23.5	9.2%	u	15.8µM*	-13.9
CCc1cccc(NS(=O)(=O)c2ccc3c(c2)n(C)c(=O)n3C)c1	4.4	x	u	39.4%	18.6
Cc1ccc(-n2c(-c3ccncc3)n[nH]c2=S)c(C)c1	2.3	-5.0%	u	11.2µM*	3.8
O=C(Nc1ccccc1O)c1ccc(NS(=O)(=O)c2cccc3cccnc23)cc1	17.0	18.3%	8.3%	-36.1%	-6.3
CCCCNC(=O)Nc1ccnn1C1CCCCC1	4.0	3.98µM*	1.9%	18.6%	-0.2
COc1cc([N+](=O)[O-])cc(/C=N/NC(=O)C(C)Nc2cccc(C)c2)c1O (stereo not drawn)	u	9.9%	1.12µM*	0.891µM*	-20.9
CCS(=O)(=O)N1CCN(S(=O)(=O)c2ccccc2[N+](=O)[O-])CC1	7.3	u	9.2%	4.6%	-5.1
COc1cccc(/C=N/Nc2nn3cnnc3c3ccccc23)c1	-78.9*	-49.4%	0.2%	-2.5%	-71.2*
COc1ccc(NC(=O)c2ccccn2)cc1OC	x	-14.3%	-6.9%	-2.7%	-2.8
C=CCn1c(-c2cc(-c3ccc(C)cc3)nc3ccccc23)n[nH]c1=S	-9.5	-0.7%	10µM*	0.891µM*	-3.0
